From PubChem BioAssay (NCI)
Compounds without any hit were thinned out: in the full panel of roughly 83,000, 20% have a hit.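 For each line, cells grew in 96-well plates with the test compound present at a single concentration for 48 hours.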 Unmarked numbers belong to inactive results. Activity calls are given as the source filed them. Rule for the calls: active = growth percent below 10; inactive = the rest.

How the values were obtained:
Assay in all cases: NCI-60 one-dose screen, 48 h (100 = growth as untreated, 0 = no growth, -100 = all killed)
Details in all cases: 10 µM
HT29 colon = system: HT29 colon
SNB-75 CNS = system: SNB-75 CNS
SNB-19 CNS = system: SNB-19 CNS
U251 CNS = system: U251 CNS
PC-3 prostate = system: PC-3 prostate
SK-MEL-5 melanoma = system: SK-MEL-5 melanoma
UACC-62 melanoma = system: UACC-62 melanoma
LOX IMVI melanoma = system: LOX IMVI melanoma
SK-MEL-28 melanoma = system: SK-MEL-28 melanoma
SK-MEL-2 melanoma = system: SK-MEL-2 melanoma

Q: Cc1cc(Nc2ccc(Cl)cc2)nc(NCCCNc2ccnc3cc(Cl)ccc23)n1 was tested. Which growth (HT29 colon) did it give?
A: -91.4% (active)

Q: And the growth (SNB-75 CNS)?
A: -94.9% (active)

Q: And the growth (SNB-19 CNS)?
A: -14.3% (active)

Q: And the growth (U251 CNS)?
A: -91.3% (active)

Q: And the growth (PC-3 prostate)?
A: -19.4% (active)

Q: What about the growth (SK-MEL-5 melanoma) of the same compound?
A: -99.8% (active)

Q: What about the growth (UACC-62 melanoma) of the same compound?
A: -80.2% (active)

Q: And the growth (LOX IMVI melanoma)?
A: -83.8% (active)

Q: And the growth (SK-MEL-28 melanoma)?
A: -99.8% (active)

Q: And the growth (SK-MEL-2 melanoma)?
A: -93.4% (active)

Q: Which results are given for COc1ccc2c(c1)nc(N)c1c3cccnc3cn21?
A: growth (HT29 colon): -5.58% (active); growth (SNB-75 CNS): 42%; growth (SNB-19 CNS): 35.9%; growth (U251 CNS): 12.7%; growth (PC-3 prostate): 20.6%; growth (SK-MEL-5 melanoma): -38.1% (active); growth (UACC-62 melanoma): 16%; growth (LOX IMVI melanoma): 35.1%; growth (SK-MEL-28 melanoma): 62.6%; growth (SK-MEL-2 melanoma): 53.2%

Q: What does the source list for COc1ccc2c(c1)sc1nc(-c3ccccc3)c(-c3ccc(O)c(OC)c3)n12?
A: growth (HT29 colon): 21.5%; growth (SNB-75 CNS): 77.6%; growth (SNB-19 CNS): 80.4%; growth (U251 CNS): 41.7%; growth (PC-3 prostate): 82.3%; growth (SK-MEL-5 melanoma): 55.5%; growth (UACC-62 melanoma): 66.2%; growth (LOX IMVI melanoma): 61.5%; growth (SK-MEL-28 melanoma): 73.6%; growth (SK-MEL-2 melanoma): 49.8%

Q: For O=C1/C(=C\c2ccc(F)cc2)CN(C(=O)c2ccc([N+](=O)[O-])cc2)C/C1=C\c1ccc(F)cc1, which growth (HT29 colon) is on record?
A: -56.9% (active)

Q: What about the growth (SNB-75 CNS) of the same compound?
A: 56.7%

Q: What about the growth (SNB-19 CNS) of the same compound?
A: 67.5%

Q: And the growth (U251 CNS)?
A: 9.03% (active)

Q: And the growth (PC-3 prostate)?
A: 28.6%

Q: And the growth (SK-MEL-5 melanoma)?
A: 45.7%

Q: What about the growth (UACC-62 melanoma) of the same compound?
A: 40.3%

Q: What about the growth (LOX IMVI melanoma) of the same compound?
A: -53.3% (active)

Q: And the growth (SK-MEL-28 melanoma)?
A: 65.1%

Q: And the growth (SK-MEL-2 melanoma)?
A: 74.5%

Q: With COc1cc(-c2cc(/C=C3\C(=O)Nc4cc(Cl)ccc43)[nH]n2)cc(OC)c1OC as the compound, how does the growth (HT29 colon) read?
A: 28.3%

Q: And the growth (SNB-75 CNS)?
A: -5.23% (active)

Q: What about the growth (SNB-19 CNS) of the same compound?
A: 46.7%

Q: And the growth (U251 CNS)?
A: 40.4%

Q: What about the growth (PC-3 prostate) of the same compound?
A: 4.7% (active)

Q: What about the growth (SK-MEL-5 melanoma) of the same compound?
A: -49.5% (active)

Q: And the growth (UACC-62 melanoma)?
A: -51.5% (active)

Q: What about the growth (LOX IMVI melanoma) of the same compound?
A: 6.79% (active)

Q: What about the growth (SK-MEL-28 melanoma) of the same compound?
A: 19.9%

Q: And the growth (SK-MEL-2 melanoma)?
A: 51.9%

Q: COc1cccc(-c2cc(-c3cccc(NS(C)(=O)=O)c3)nc(N)c2C#N)c1O was tested. Which growth (HT29 colon) did it give?
A: 12.6%

Q: What about the growth (SNB-75 CNS) of the same compound?
A: -16.4% (active)

Q: What about the growth (SNB-19 CNS) of the same compound?
A: 42.3%

Q: And the growth (U251 CNS)?
A: 30.9%

Q: What about the growth (PC-3 prostate) of the same compound?
A: 16.6%

Q: What about the growth (SK-MEL-5 melanoma) of the same compound?
A: 11.9%

Q: And the growth (UACC-62 melanoma)?
A: 52.9%

Q: What about the growth (LOX IMVI melanoma) of the same compound?
A: 46.6%

Q: And the growth (SK-MEL-28 melanoma)?
A: 76.7%

Q: And the growth (SK-MEL-2 melanoma)?
A: 69%

Q: With ClCC#CCSc1ncnc2c1ncn2CC#CCCl as the compound, how does the growth (HT29 colon) read?
A: 17.7%

Q: And the growth (SNB-75 CNS)?
A: -57.5% (active)

Q: And the growth (SNB-19 CNS)?
A: 13.2%

Q: And the growth (U251 CNS)?
A: 0.284% (active)

Q: And the growth (PC-3 prostate)?
A: 32.3%

Q: And the growth (SK-MEL-5 melanoma)?
A: 9.62% (active)

Q: And the growth (UACC-62 melanoma)?
A: 19.2%

Q: And the growth (LOX IMVI melanoma)?
A: -35.5% (active)

Q: And the growth (SK-MEL-28 melanoma)?
A: 39.5%

Q: What about the growth (SK-MEL-2 melanoma) of the same compound?
A: 41.1%

Q: How did the growth (HT29 colon) turn out when CCN(CC)CCNC(=O)c1ccc(NC(C)=O)cc1 was run?
A: 102%

Q: And the growth (SNB-75 CNS)?
A: 112%

Q: And the growth (SNB-19 CNS)?
A: 98.1%

Q: What about the growth (U251 CNS) of the same compound?
A: 93.9%

Q: What about the growth (PC-3 prostate) of the same compound?
A: 104%

Q: What about the growth (SK-MEL-5 melanoma) of the same compound?
A: 103%

Q: And the growth (UACC-62 melanoma)?
A: 94.2%

Q: What about the growth (LOX IMVI melanoma) of the same compound?
A: 95.3%

Q: What about the growth (SK-MEL-28 melanoma) of the same compound?
A: 118%

Q: And the growth (SK-MEL-2 melanoma)?
A: 115%

Q: What does the source list for COc1ccc(Nc2ccnc(NCCNc3ccnc4cc(Cl)ccc34)n2)cc1?
A: growth (HT29 colon): 9.08% (active); growth (SNB-75 CNS): 78.9%; growth (SNB-19 CNS): 67.4%; growth (U251 CNS): 59.1%; growth (PC-3 prostate): 30.1%; growth (SK-MEL-5 melanoma): -50.8% (active); growth (UACC-62 melanoma): 74.9%; growth (LOX IMVI melanoma): 8.82% (active); growth (SK-MEL-28 melanoma): -29% (active); growth (SK-MEL-2 melanoma): 71.8%

Q: Which results are given for C[C@]12CC[C@@H]3c4ccc(O)cc4C[C@@H](O)[C@H]3[C@@H]1CC[C@@H]2O?
A: growth (HT29 colon): 102%; growth (SNB-75 CNS): 87.8%; growth (SNB-19 CNS): 108%; growth (U251 CNS): 96.1%; growth (PC-3 prostate): 90.2%; growth (SK-MEL-5 melanoma): 96%; growth (UACC-62 melanoma): 97.1%; growth (LOX IMVI melanoma): 97.3%; growth (SK-MEL-28 melanoma): 117%; growth (SK-MEL-2 melanoma): 110%

Q: Which growth (HT29 colon) does the source give for O=C(Nc1nc2ccc(F)cc2s1)c1cc(-c2ccc(F)cc2)n2nc(-c3ccccc3)cc2n1 here?
A: 92.7%

Q: And the growth (SNB-75 CNS)?
A: 70.7%

Q: What about the growth (SNB-19 CNS) of the same compound?
A: 88%

Q: What about the growth (U251 CNS) of the same compound?
A: 102%

Q: And the growth (PC-3 prostate)?
A: 84.2%

Q: And the growth (SK-MEL-5 melanoma)?
A: 68.3%

Q: What about the growth (UACC-62 melanoma) of the same compound?
A: 66.3%

Q: And the growth (LOX IMVI melanoma)?
A: 85.9%

Q: What about the growth (SK-MEL-28 melanoma) of the same compound?
A: 58.1%

Q: And the growth (SK-MEL-2 melanoma)?
A: 111%

Q: With O=C1N=NC2=C1c1c3ccccc3c(O)n1CC2 as the compound, how does the growth (HT29 colon) read?
A: 103%

Q: What about the growth (SNB-75 CNS) of the same compound?
A: 103%

Q: What about the growth (SNB-19 CNS) of the same compound?
A: 96.3%

Q: What about the growth (U251 CNS) of the same compound?
A: 105%

Q: And the growth (PC-3 prostate)?
A: 86.2%

Q: What about the growth (SK-MEL-5 melanoma) of the same compound?
A: 112%

Q: And the growth (UACC-62 melanoma)?
A: 96.4%

Q: And the growth (LOX IMVI melanoma)?
A: 105%

Q: And the growth (SK-MEL-28 melanoma)?
A: 108%

Q: And the growth (SK-MEL-2 melanoma)?
A: 110%

Q: Which results are given for O=C1/C(=C\c2ccc(Br)cc2)CN(C(=O)c2ccccc2F)C/C1=C\c1ccc(Br)cc1?
A: growth (HT29 colon): -47.4% (active); growth (SNB-75 CNS): 56.5%; growth (SNB-19 CNS): 54.3%; growth (U251 CNS): -66.6% (active); growth (PC-3 prostate): 3.89% (active); growth (SK-MEL-5 melanoma): 30.4%; growth (UACC-62 melanoma): -3.15% (active); growth (LOX IMVI melanoma): -85.5% (active); growth (SK-MEL-28 melanoma): 15.1%; growth (SK-MEL-2 melanoma): 66%

Q: Which results are given for O=[N+]([O-])c1ccc(N/N=C/c2cccc3ccccc23)nc1?
A: growth (HT29 colon): 97.1%; growth (SNB-75 CNS): 93.2%; growth (SNB-19 CNS): 99.2%; growth (U251 CNS): 93%; growth (PC-3 prostate): 90.7%; growth (SK-MEL-5 melanoma): 100%; growth (UACC-62 melanoma): 91.4%; growth (LOX IMVI melanoma): 97.1%; growth (SK-MEL-28 melanoma): 111%; growth (SK-MEL-2 melanoma): 103%
